# Test results: PubChem BioAssay AID1430 (University of Pittsburgh Molecular Library Screening Center, 2008)
# About 240 (0.11%) of roughly 220,000 compounds were called active. For the sample, actives were picked, then their nearest neighbours and some compounds at random. Values without a mark were called inactive.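 How the source made its calls: active means inhibition of 50% or more in the single-dose primary screen; inactive means inhibition below 50%.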
# System: hexokinase 1 [Trypanosoma brucei]
# Assay: Trypanosoma brucei hexokinase 1 inhibitors, primary screen, biochemical, G6PDH-coupled NADH absorbance, MLSCN library (AID 1430)
# Conditions: recombinant TbHK1, G6PDH-coupled NADH A340; at 10 µM; active compounds read high
row,Structure (SMILES),inhibition
1,Cc1ccc(NC(=O)Cn2c(=O)n(CCC(=O)NC3CCN(Cc4ccccc4)CC3)c(=O)c3ccccc32)cc1,1.82%
2,CCCN1CNC(=S)N(CCc2ccccc2)C1,-4.25%
3,Cc1ccc(Nc2nc(CSc3nnc(-c4ccncc4)n3-c3ccccc3C)cs2)cc1,-6.74%
4,CC(C)(C)NC(=O)NCc1ccco1,3.59%
5,CCc1ccc(CNC(=O)CCc2nc(-c3cccs3)no2)cc1,-2.08%
6,COc1ccc(/C=N/NS(=O)(=O)c2ccc(NC(C)=O)cc2)cc1,-17.4%
7,CCOC(=O)/C(=N\Nc1ccccc1Cl)N(C)C1CCS(=O)(=O)C1 (stereo not given),-29.3%
8,COc1ccc(/C=C/C(=O)Nc2c(C)nn(C)c2C)cc1COc1ccc(Br)cc1,-11.6%
9,CC1Cc2ccccc2N1C1=CC(=O)CC(C)(C)C1 (stereo not given),-58.2%
10,Cc1ccc(NC(=O)Nc2cc(-c3ccccc3)nn2C)cc1Cl,-21.8%
11,Nc1nnnn1/N=C/c1cc([N+](=O)[O-])ccc1O,-31.3%
12,O=C(Nc1cccc2c1N(C(=O)c1ccco1)CCC2)c1ccco1,-6.72%
13,CC(=O)NC(Cc1ccc(F)c(F)c1)C(=O)NC1CCN(c2nnnn2-c2ccccc2)CC1 (stereo not given),-4.26%
14,COc1ccc(OCC(O)CNC(=O)Nc2ccc(Cl)cc2)cc1 (stereo not given),2.73%
15,OC(CN1C2=NCCCN2c2ccccc21)c1ccc(Br)cc1 (stereo not given),-1.72%
16,O=C(O)c1cccnc1NC1CCCC1,-18.1%
17,Cc1ccc(-c2nc(SCC(=O)Nc3ccccc3OC(F)F)c3c(C)c(C(=O)O)sc3n2)cc1,-36.7%
18,Cc1csc(=Nc2ccccc2)n1CCO,-4.03%
19,COc1cccc(/C=N/Nc2ncc(C(F)(F)F)cc2Cl)c1O,73.5% (active)
20,CCC(C)Cn1c(O)cc2nn(-c3nc4ccccc4s3)c(=O)c-2c1C (stereo not given),-9.68%
21,COc1cc(/C=C2\SC(=S)N(Nc3ncc(C(F)(F)F)cc3Cl)C2=O)cc(OC)c1OC,-3.09%
22,Brc1ccc(-c2noc(-c3ccccc3)n2)o1,-6.63%
23,C/C(=N/NC(=O)c1cc(Cl)ccc1O)C12CC3CC(CC(C3)C1)C2,-5.54%
24,O=C(CCC1CCCN(C(=O)Cc2ccc(F)cc2)C1)N1CCN(c2ccccn2)CC1 (stereo not given),-6.3%
25,O=C(c1ccc(N2CCOCC2)c([N+](=O)[O-])c1)N1CCN(S(=O)(=O)c2cccs2)CC1,-0.582%
